Source: PubChem BioAssay
RGS4-Gao reg: modulates binding of RGS4 to human Galphao | Multiplexed bead flow cytometry; actives lie on both sides | binding response (% of control), % at 10 µM | AID 1415 | hit rate 0.33% among 220,000; in the data active = binding response below about 49% or above about 150%; inactive = in between;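 note: fluorescent Galphao activated with aluminum fluoride binding bead-coupled RGS4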
Target sequence (P09471 whole entry, looked up): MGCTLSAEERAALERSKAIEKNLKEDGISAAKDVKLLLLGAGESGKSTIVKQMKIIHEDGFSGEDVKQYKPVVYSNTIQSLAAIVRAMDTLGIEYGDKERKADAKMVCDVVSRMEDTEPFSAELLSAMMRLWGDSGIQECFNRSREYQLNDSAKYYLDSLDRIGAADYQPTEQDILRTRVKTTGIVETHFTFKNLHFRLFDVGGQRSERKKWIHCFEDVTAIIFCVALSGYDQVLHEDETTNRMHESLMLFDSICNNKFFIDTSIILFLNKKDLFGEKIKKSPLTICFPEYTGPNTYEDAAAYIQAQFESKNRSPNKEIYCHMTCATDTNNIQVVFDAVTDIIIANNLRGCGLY
RGS8-Gao: modulates binding of RGS8 to human Galphao | P09471 | multiplexed bead flow cytometry; actives lie on both sides | response (percent of control binding), % at 10 µM | hit rate 0.34% among 220,000; in the data active = response below about 60% or above about 140%; inactive = in between;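 note: Galphao activated as the GDP aluminium fluoride complex binding bead-coupled RGS8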
RGS7-Gao reg: regulators of human RGS7-Galphao interaction. Multiplexed bead flow cytometry, RGS7-Galphao binding; actives lie on both sides. hit rate 0.35% among 220,000. P09471. binding response (% of control), % at 10 µM; in the data active = binding response below about 49% or above about 150%; inconclusive = no clear call, values can overlap the other calls; inactive = in between;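 note: fluorescent Galphao held in activated GDP-AlF4 state binding bead-coupled RGS7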
RGS16-Gao HTS: RGS16-Galphao interaction regulator (human); O15492+P09471; bead-based flow cytometry RGS16-Galphao binding, fluorescence; actives lie on both sides; binding response (% of control), % at 10 µM; hit rate 0.38% among 220,000;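 note: Galphao activated by GDP with aluminum fluoride before binding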
Avidin fluor: avidin bead compound fluorescence profile | Avidin beads, compound fluorescence 488/530 nm, flow cytometry; stronger effect = higher value | fluorescence (KMESF) at 10 µM | hit rate 0.38% among 220,000 | AID 1775; in the data active = fluorescence above about 47
GSH fluor: GSH bead compound fluorescence profile; GSH beads flow cytometry, compound fluorescence 488/530 nm; stronger effect = higher value; fluorescence (KMESF) at 10 µM; hit rate 0.25% among 190,000; AID 1776; in the data active = fluorescence above about 89;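 note: glutathione beads carrying GST-tagged Bcl family fusion proteins plus one bare bead set; values are compound well signal with DMSO vehicle wells as background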
RGS4-Gao HTS: regulators of human RGS4-Galphao interaction; hit rate 99% among 1,600; multiplexed bead flow cytometry, RGS–Galpha-o binding; RGS4–Galpha-o binding response, % at 10 µM; shares compounds with RGS16-Gao HTS;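 note: fluorescently labeled Galpha-o bound to GDP with aluminium fluoride binding biotinylated RGS beads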
Target sequence (P09471 whole entry, looked up): as above
Target sequence (P49798 whole entry, looked up): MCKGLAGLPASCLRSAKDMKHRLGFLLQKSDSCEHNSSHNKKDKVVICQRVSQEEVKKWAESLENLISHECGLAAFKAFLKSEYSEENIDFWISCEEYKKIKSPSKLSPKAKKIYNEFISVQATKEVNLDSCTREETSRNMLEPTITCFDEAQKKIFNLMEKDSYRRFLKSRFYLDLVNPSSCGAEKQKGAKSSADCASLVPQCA
Biotin-avidin: biotin-avidin bead binding disruption counter-screen; streptavidin beads, fluorescein-biotin binding, flow cytometry; shares compounds with RGS16-Gao HTS; inhibition, % at 10 µM; 1,700 tested, under 10 active;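 active = inhibition above 50%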;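 note: median green fluorescence of gated singlet beads compared with DMSO control wells; 0% = DMSO wells and 100% = complete loss of bead fluorescence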
RGS8-Gao confirm: confirmation of regulators of human RGS8-Galphao interaction | AID 1836 | hit rate 3% among 1,700 | bead-based flow cytometry RGS8-Galphao binding, fluorescence; actives lie on both sides | binding response (% of control), % at 10 µM | shares compounds with RGS16-Gao HTS; in the data active = binding response below about 72% or above about 130%; inactive = in between;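 note: Galphao activated as GDP AlF4 complex before binding bead RGS8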
RGS7-Gao confirm: confirmation of regulators of human RGS7-Galphao interaction | shares compounds with RGS16-Gao HTS | bead-based flow cytometry RGS7-Galphao binding; actives lie on both sides | response (percent of control binding), % at 10 µM | hit rate 7.8% among 1,700 | AID 1837; in the data active = response below about 75% or above about 130%; inactive = in between;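 note: fluorescent Galphao activated with GDP and aluminum fluoride binding bead-coupled RGS7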
RGS16-Gao conf: RGS16-Galphao interaction regulation, single point confirmation; shares compounds with RGS16-Gao HTS; response (% of control binding), % at 10 µM; hit rate 4% among 1,700; AID 1838; bead-based flow cytometry, RGS16-Galphao binding; actives lie on both sides; in the data active = response below about 74% or above about 130%; inactive = in between;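 note: Galphao activated as the GDP aluminium fluoride complex binding bead-coupled RGS16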
RGS4-Gao confirm: confirmation of regulators of human RGS4-Galphao interaction | shares compounds with RGS16-Gao HTS | RGS4-Galphao binding, multiplexed bead flow cytometry; actives lie on both sides | binding response (% of control), % at 10 µM | hit rate 4% among 1,700; in the data active = binding response below about 74% or above about 130%; inactive = in between
RGS19-Gao conf: RGS19-Galphao interaction regulation, single point confirmation; response (percent of control binding), % at 10 µM; bead-based flow cytometry RGS19-Galphao binding; actives lie on both sides; hit rate 5% among 1,700; shares compounds with RGS16-Gao HTS; in the data active = response below about 50% or above about 160%; inactive = in between;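 note: 100% = no compound control and 0% = blank background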
The depositor's hits bear a star; ? = inconclusive; / = no result given; [ ] = dose if it differs, or a comment. An excerpt weighted towards active compounds, which were near 1.2% of everything screened. Unless noted, the rule behind the calls is not given here.

SMILES | RGS4-Gao reg | RGS8-Gao | RGS7-Gao reg | RGS16-Gao HTS | Avidin fluor | GSH fluor | RGS4-Gao HTS | Biotin-avidin | RGS8-Gao confirm | RGS7-Gao confirm | RGS16-Gao conf | RGS4-Gao confirm | RGS19-Gao conf
Cc1ccc(C(=O)COC(=O)c2cc(Cl)nc3ccccc23)cc1C | 130 | 158*[activator] | 118 | 805 | 5 | 55 | 130* | / | / | / | / | / | /
COc1cc(SC)ccc1C(=O)N1CCN(c2ccccc2F)CC1 | 99 | 97 | 97 | 98 | 11 | 19 | / | / | / | / | / | / | /
COCCNC(=O)/C(C#N)=C/c1ccc(-c2ccc(S(=O)(=O)N3CCOCC3)cc2)o1 | 79 | 74 | 84 | -1.2* | 5 | 6 | 79* | 2 | 98 | 116 | 103 | 108 | 121
CCCNC(=O)Cn1sc2nc(C)cc(C)c2c1=O | 78 | 60 | ? | 16* | 2 | / | 78* | 0 | 52* | 70* | 9.1* | 73* | 3.9*
COC(=O)c1sc(-c2cccs2)cc1N | 173*[activator] | 116 | ? | 159 | 50* | / | / | 1 | 100 | 99 | 98 | 101 | 97
O=C(COc1ccccc1Cl)NCCCN1CCOCC1 | 101 | 100 | 105 | 100 | 18 | 22 | / | / | / | / | / | / | /
CCOC(=O)CCCNC(=O)CCNC(=O)c1ccc(OC(C)C)cc1 | 103 | 103 | 102 | 113 | 10 | 29 | / | / | / | / | / | / | /
CCOC(=O)c1sc(Nc2nc3cc4c(cc3s2)OCO4)cc1C | 583*[activator] | 171*[activator] | 666*[activator] | 938*[activator] | 417* | 102* | / | 2 | 92 | 69* | 80 | 80 | 48*
CNc1nc(Oc2ccccc2C(=O)OC)nc(SC)n1 | 104 | 104 | 106 | 109 | 10 | 17 | / | / | / | / | / | / | /
CCC(CC)C(=O)NCCc1ccc(OC)c(OC)c1 | 102 | 101 | 101 | 103 | 35 | 10 | / | / | / | / | / | / | /
CCN1CCCC1CNC(=O)C(=O)Nc1ccccc1OC (stereo not drawn) | 101 | 104 | 153*[activator] | 108 | 62* | 13 | 101* | / | / | / | / | / | /
Cc1ccc(OCCN2C(=O)c3ccccc3C2=O)c(C)c1 | 90 | 100 | 92 | 89 | 9 | 51 | / | / | / | / | / | / | /
O=C(O)CSc1nnc(-c2ccncc2)n1Cc1ccccc1 | 97 | 99 | 93 | 103 | 5 | 36 | / | / | / | / | / | / | /
CCn1c(SCC(=O)OCc2ccccc2)nc2c1c(=O)n(C)c(=O)n2C | 100 | 100 | 99 | 96 | 11 | 42 | / | / | / | / | / | / | /
Cc1cccc(-n2c(SCC(=O)NCc3ccc4c(c3)OCO4)nc3ccccc3c2=O)c1 | 135 | 148*[activator] | 131 | 555 | 14 | 12 | 135* | -2 | 100 | 97 | 100 | 98 | 92
Cc1ccc(S(=O)(=O)N2CCN(S(=O)(=O)c3ccc4c(c3)OCCO4)CC2)cc1 | 55 | 58* | 52 | 50 | 8 | 24 | 55* | -2 | 100 | 103 | 104 | 105 | 105
CCOC(=O)C1CCN(C(=O)CSc2ccc(Br)cc2)CC1 | 111 | 100 | 110 | 106 | 15 | 14 | / | / | / | / | / | / | /
CC1CCCN(Cc2c(O)ccc3c2O/C(=C\c2ccco2)C3=O)C1 (stereo not drawn) | 101 | 100 | 100 | 106 | 5 | 21 | / | / | / | / | / | / | /
Cc1ccc(C2CC(c3ccccc3)=NN2C(=S)Nc2ccccc2)o1 (stereo not drawn) | -31* | 11* | -7.6* | -20* | -1 | 11 | / | 1 | 94 | 100 | 98 | 98 | 97
O=C(NNc1cc(N2CCOCC2)nc(N2CCOCC2)n1)c1ccc(Cl)cc1Cl | 21* | 23* | 12* | 10* | 0 | 9 | / | -1 | 93 | 88 | 91 | 91 | 89
CN(C)S(=O)(=O)N1C(=O)c2ccccc2C1=O | 101 | 101 | ? | 97 | 7 | / | / | / | / | / | / | / | /
COc1ccc(C(NC(=O)C2CCCCC2)c2c(O)ccc3ccccc23)cc1 (stereo not drawn) | 106 | 103 | 99 | 106 | 4 | 6 | / | / | / | / | / | / | /
Cc1cccc(-n2ncc3c(N4CCOCC4)ncnc32)c1 | 65 | 59* | 63 | 9 | 3 | 17 | 65* | 2 | 102 | 105 | 103 | 105 | 93
CC(C)(C)c1cc(C(=O)N/N=C/c2ccco2)n[nH]1 | 114 | 136 | 115 | 279*[activator] | 17 | 9 | 114* | 0 | 95 | 91 | 94 | 94 | 87
Cc1ccc(S(=O)(=O)N2CCN(C(=O)C3CCN(C(=O)c4ccccc4C)CC3)CC2)cc1C | 104 | 100 | ? | 100 | 8 | 27 | / | / | / | / | / | / | /
SMILES | RGS4-Gao reg | RGS8-Gao | RGS7-Gao reg | RGS16-Gao HTS | Avidin fluor | GSH fluor | RGS4-Gao HTS | Biotin-avidin | RGS8-Gao confirm | RGS7-Gao confirm | RGS16-Gao conf | RGS4-Gao confirm | RGS19-Gao conf
Cn1c(COc2ccccc2)nnc1SCC(=O)Nc1ccc2c(c1)OCO2 | 83 | 77 | 85 | -21* | 8 | 9 | 83* | 0 | 97 | 97 | 97 | 98 | 89
CCSc1nnc(NC(=O)C(CC)(C(F)(F)F)C(F)(F)F)s1 | 101 | 102 | 101 | 101 | 9 | 11 | / | / | / | / | / | / | /
CCCC(=O)Nc1ccc(-c2nc3cc(C)ccc3o2)cc1 | 102 | 101 | 101 | 100 | 10 | 30 | / | / | / | / | / | / | /
COc1cc(NC(=O)CS(=O)(=O)c2ccc(C)cc2)cc(OC)c1OC | 102 | 100 | 101 | 101 | 15 | 33 | / | / | / | / | / | / | /
COc1ccc(/C=C(/CC(=O)Nc2ccccc2)c2nc3ccccc3s2)cc1 | 76 | 70 | 74 | 18* | 4 | 9 | 76* | 0 | 99 | 84 | 94 | 89 | 109
Cc1ccc(-n2cccc2/C=C2/C(=N)N3C(=NC2=O)SN=C3S(C)(=O)=O)cc1Cl | 72 | 70 | 45* | 60 | 5 | 10 | 72* | / | / | / | / | / | /
